Assay outcomes deposited in PubChem BioAssay by National Center for Advancing Translational Sciences (NCATS).
This is a sample that favours compounds with a hit; in the whole collection about 1% have one here.
TrxR1 substrate = is turned over as a substrate by rat TrxR1. purified TrxR1 substrate turnover, NADPH consumption readout. Potency, µM (highest dose often 114 µM), inactives show at the highest dose activity change, negative = substrate turnover. 390,000 tested, 0.01% active; also: nearly all actives have a fitted effect of over 50% in size
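Rat TrxR1, dispensed at 90 nM, was prereduced with 400 uM NADPH (final) for 5 min at ~22 deg C, then incubated with compound 15 min before 400 uM selenite. A first-read NADPH fluorescence drop versus no-compound background flagged substrates.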
GALK inh = inhibitors of human galactokinase. AID 1868. Potency, µM (doses to about 57.5 µM), without a hit: at the highest dose activity change, negative = inhibition, most hits filed as inhibitors. 270,000 tested, 0.007% active. Purified GALK, Kinase-Glo residual ATP luminescence. P51570
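Luminescence from leftover ATP (Ultra-Glo luciferase/luciferin) served as read-out after a 1 h room-temperature reaction of 5 nM GALK with 35 uM ATP and 100 uM galactose.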
TrxR1 inh = blocks rat thioredoxin reductase 1; 390,000 tested, 1% active; O89049; Potency, µM (series often up to 114 µM), inactives show at the top dose activity change, negative = inhibition, usual class: inhibitors; recombinant rTrxR1, NADPH fluorescence consumption, selenite substrate; also: nearly all actives have a fitted effect of over 65% in size
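Rat TrxR1 (90 nM in the dispensed reagent) was pre-reduced with 400 uM NADPH for 5 min at room temperature, then incubated with compound for 15 min. After 400 uM selenite was added, NADPH fluorescence (Ex 340/Em 450 nm) was followed for 8 min.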
Eya2 inh = inhibitors of human Eya2 phosphatase activity. recombinant Eya2, OMFP fluorescence dephosphorylation (OMFP is methylfluorescein phosphate). Potency, µM (titrated, usually from 76.9 µM), for inactives: top-dose activity, negative = inhibition, usual class: inhibitors. 330,000 tested, 0.006% active. O00167
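Eya2 protein (added as 0.2 uM solution) was preincubated with compound for 10 min at ambient temperature in 50 mM HEPES pH 7.5, 50 mM NaCl, 5 uM MgCl2, 0.05% BSA, 1 mM DTT. OMFP (added at 50 uM) then reacted 10 min; fluorescence read at 485/525 nm.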
RGS4 inhibitor = human RGS4 inhibition; P49798; Transcreener GDP fluorescence polarization, RGS4-accelerated GTP hydrolysis; Potency, µM (series often up to 114 µM), for inactives: top-dose activity change, negative = inhibition, hits mostly inhibitors; 390,000 tested, 0.039% active; AID 504845; also: nearly all actives have a fitted effect of over 75% in size
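MLSMR compounds (23 nl, pin-transferred) preincubated 10 min at room temperature with a 500nM (2x) first reagent, then RGS4 at 900nM (2x) plus Transcreener GDP mix added; fluorescence polarization (620/688 nm) read before and after 90 min at 30 °C.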
USP2a block = blocks human ubiquitin-specific protease USP2a | Potency, µM (doses to about 38.3 µM), for the others: at the top dose activity change, negative = inhibition, usual class: inhibitors | USP2 core, Ub-CHOP2 coupled fluorogenic reporter, 485/531 | 330,000 tested, 0.01% active;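 also: plate controls were DMSO wells for no effect and full inhibition by NEM control for full effect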
Target sequence (O75604 whole entry, looked up): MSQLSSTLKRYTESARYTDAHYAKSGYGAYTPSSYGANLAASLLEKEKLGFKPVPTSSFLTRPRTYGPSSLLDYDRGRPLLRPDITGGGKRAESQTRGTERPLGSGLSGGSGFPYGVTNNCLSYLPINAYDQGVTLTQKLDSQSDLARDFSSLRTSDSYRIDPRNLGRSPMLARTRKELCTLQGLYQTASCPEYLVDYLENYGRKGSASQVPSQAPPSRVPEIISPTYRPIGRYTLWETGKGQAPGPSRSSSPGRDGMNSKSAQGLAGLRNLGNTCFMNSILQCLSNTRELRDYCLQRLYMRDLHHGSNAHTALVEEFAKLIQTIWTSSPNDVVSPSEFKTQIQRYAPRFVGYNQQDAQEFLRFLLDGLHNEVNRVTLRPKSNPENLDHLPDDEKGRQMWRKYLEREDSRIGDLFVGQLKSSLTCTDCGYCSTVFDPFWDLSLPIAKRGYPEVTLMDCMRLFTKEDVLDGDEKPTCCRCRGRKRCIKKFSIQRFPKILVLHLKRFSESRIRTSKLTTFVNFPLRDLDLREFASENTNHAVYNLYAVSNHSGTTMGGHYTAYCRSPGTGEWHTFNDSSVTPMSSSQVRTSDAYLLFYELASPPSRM
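USP2 core (10nM final) preincubated 30min RT with compound in 20mM Tris-HCl pH 8.0, 2mM CaCl2, 2mM beta-mercaptoethanol, 0.05% CHAPS; 25nM Ub-CHOP2 plus 25nM reporter substrate added, fluorescence (Ex485/Em531) read after 60min.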
Numbers without * were called inactive; [ ] = another dose, or the depositor's remark. Calls follow the shape of the dose curve; as a rule, active = well fitted curve in the direction sought with a large enough effect; inconclusive = small, poorly fitted or top-dose-only effect, or another doubt; inactive = no such curve, though single readings can be large; an effect the other way counts as inactive or inconclusive. Unless noted, % is scaled to controls: 0 for no effect and ±100 for the full control effect; potency is read from the fitted curve at half-maximal effect.

For COc1ccc(C(=S)NCS(=O)(=O)c2ccc(C)cc2)cc1 the results were TrxR1 substrate -3%, GALK inh 1%, TrxR1 inh 4µM*, Eya2 inh -1%, RGS4 inhibitor -49% and USP2a block 3%.
`Cc1cccc(OCCC(=O)NO)c1` gave TrxR1 substrate 4% and TrxR1 inh 11%.
Screening O=c1c2ccccc2sn1-c1ccc(Cl)c(S(=O)(=O)N2CCOCC2)c1 returned TrxR1 substrate -6%, TrxR1 inh 22% and RGS4 inhibitor -163%.
Cc1cc(C(=O)N/N=C/c2ccc(Br)o2)n[nH]1 was read as TrxR1 substrate -7%, GALK inh -3%, TrxR1 inh -31%, Eya2 inh -13%, RGS4 inhibitor 14% and USP2a block -2%.
Cc1oc(-c2ccccc2F)nc1CS(=O)CC(=O)NC(C)C (stereo not drawn) was read as TrxR1 substrate 1%, TrxR1 inh 40µM* and RGS4 inhibitor -18%.
`COC(=O)[C@@]1(Cc2ccc(OC)cc2)[C@@H]2C(=CC(=O)[C@H]2CC(=O)C(=O)N(C)C)CN1C(=O)c1ccccc1` gave TrxR1 substrate 3%[57.1 µM], TrxR1 inh -17%[57.1 µM], Eya2 inh -4%, RGS4 inhibitor -41% and USP2a block 0%.
For COc1cc(OC)c(/C=C/c2cc3ccccc3c[n+]2C)c(OC)c1 the results were TrxR1 substrate -15% and TrxR1 inh -23%.
Screening O=C(/C=C/c1ccc(Br)o1)Nc1nccs1 returned TrxR1 substrate 1%, GALK inh 10%, TrxR1 inh 28µM*, Eya2 inh 20%, RGS4 inhibitor -82%[56.9 µM] and USP2a block 1%.
`Nc1nc(N)nc(-c2ccc([N+](=O)[O-])o2)n1` gave TrxR1 substrate -6%[57.1 µM], TrxR1 inh -29% and RGS4 inhibitor 6%.
For CS/C(=C\[N+](=O)[O-])Nc1ccc(F)cc1 the results were TrxR1 substrate -24%[57.1 µM], GALK inh 2%, TrxR1 inh inconclusive and RGS4 inhibitor -41%.
Screening O=C(O)C1Nc2c(O)cccc2C2C=CCC12 (stereo not drawn) returned TrxR1 substrate -8%, GALK inh 1%, TrxR1 inh 35µM*, Eya2 inh 2%, RGS4 inhibitor inconclusive and USP2a block inconclusive.
`CN(C)c1ccc(/C=C2\C=Cc3ccccc32)cc1Cl` gave TrxR1 substrate -9% and TrxR1 inh -13%.
`COc1ccc(C(C[N+](=O)[O-])c2c(-c3ccccc3)cc3ccccn23)cc1OC` (stereo not drawn) gave TrxR1 substrate -5%, GALK inh 6%, TrxR1 inh 16µM* and RGS4 inhibitor -26%[11.4 µM].
Cc1cccc(Sc2c([N+](=O)[O-])ncn2C)c1 was read as TrxR1 substrate -2%[57.1 µM], TrxR1 inh inconclusive, Eya2 inh -4%, RGS4 inhibitor -42% and USP2a block 1%.
O=C(CCl)Nc1ccccc1Sc1ccccc1 was read as TrxR1 substrate -3%, GALK inh 1%, TrxR1 inh 40µM*, Eya2 inh 19%, RGS4 inhibitor 28% and USP2a block 6%.
For Cc1ccc(C(=O)NNC(=S)NC(=O)COc2ccccc2)cc1 the results were TrxR1 substrate 6%, GALK inh -2%, TrxR1 inh 40µM*, Eya2 inh 15%, RGS4 inhibitor -44% and USP2a block 1%.
`N#Cc1c(NC(=S)NC(=O)c2ccccc2)sc2c1CCC2` gave TrxR1 substrate -1%, GALK inh 0%, TrxR1 inh inconclusive, Eya2 inh 5%, RGS4 inhibitor inconclusive and USP2a block -1%.
CCOc1ccc(/C=C/c2cc[n+](C)c3ccccc23)cc1OCC was read as TrxR1 substrate -6% and TrxR1 inh -15%.
For Cc1cc(C)c(OCC(=O)OCCNC(=O)c2cccnc2)c(C)c1 the results were TrxR1 substrate -3%, GALK inh 0%, TrxR1 inh 50µM*, Eya2 inh -2%, RGS4 inhibitor 7% and USP2a block 2%.
For COc1ccccc1N1CCN(C(c2ccccc2)c2nnnn2Cc2ccccc2)CC1 (stereo not drawn) the results were TrxR1 substrate 1%, TrxR1 inh 8% and RGS4 inhibitor 26%.
CCOC(=O)c1c(N2C(=O)C=CC2=O)sc(C)c1C was read as TrxR1 substrate 6%, GALK inh 0%, TrxR1 inh 2.2µM*, Eya2 inh -1%, RGS4 inhibitor inconclusive and USP2a block 2%.
For CSc1ccc(/C=C2\C=Cc3ccccc32)cc1 the results were TrxR1 substrate 2% and TrxR1 inh 10%.
Screening O=C1C(Cl)=C(Nc2ccc(O)cc2)C(=O)c2ccccc21 returned TrxR1 substrate 0%, GALK inh 1%, TrxR1 inh inconclusive, Eya2 inh 4%, RGS4 inhibitor 8% and USP2a block 7%.
COc1cc(C(=O)OCC(=O)NC2CCS(=O)(=O)C2)c([N+](=O)[O-])cc1OC (stereo not drawn) was read as TrxR1 substrate -3%[57.1 µM], GALK inh -2%, TrxR1 inh 4%[57.1 µM], Eya2 inh -7%, RGS4 inhibitor 5% and USP2a block 0%.
`CN(C)c1ccc(/C=C/c2ncnc3ccccc23)cc1` gave TrxR1 substrate -10% and TrxR1 inh -11%.
Screening Cc1ccccc1N(Cc1cc(=O)[nH]c2ccccc12)C(=O)CCl returned Eya2 inh -1% and USP2a block -4%.
COc1cc(CNc2cccc(F)c2)cc(Br)c1O was read as TrxR1 substrate -1%[57.1 µM], GALK inh 3%, TrxR1 inh 13µM*, Eya2 inh -1%, RGS4 inhibitor -6% and USP2a block -4%.
`CCn1c(Cl)c(C=O)s/c1=N\S(=O)(=O)c1ccccc1` gave TrxR1 substrate -4%, GALK inh -2%, TrxR1 inh 1.4µM*, Eya2 inh 25%, RGS4 inhibitor -12%[11.4 µM] and USP2a block inconclusive.
For C=C1[C@@H](O)[C@H](CC(C)C)N(Cc2ccccc2Br)S1(=O)=O the results were TrxR1 substrate -3%[57.1 µM], TrxR1 inh 5µM* and RGS4 inhibitor -22%.
For Cc1ccc(-c2nn(-c3ccccc3)cc2C=C2C(=O)CC(C)(C)CC2=O)cc1 the results were TrxR1 substrate -7%, GALK inh 2%, TrxR1 inh 22µM*, Eya2 inh 11%, RGS4 inhibitor inconclusive and USP2a block 4%.
For Cc1ccc(N2C(=O)CS(=O)(=O)CC2=O)cc1 the results were TrxR1 substrate 8%[57.1 µM], GALK inh -2%, TrxR1 inh 4.5µM*, Eya2 inh 5%, RGS4 inhibitor -22% and USP2a block 1%.
